Hits are enriched below; roughly 11% of the tested compounds scored in any of these assays.
G9a inh: blocks human histone lysine methyltransferase G9a; Q96KQ7; G9a H3K9 monomethylation, AlphaScreen, 2 h; 350,000 tested, 8.8% active; Potency, µM (titrated, usually from 102 µM), most hits filed as inhibitors; note: nearly all actives have a fitted effect of over 75% in size
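Step 1: enzyme (final 20 nM) with compound, 15 min RT. Step 2: substrate peptide 500 nM and SAM 20 uM, 2 h RT. Step 3: anti-H3K9me1 antibody and AlphaScreen beads, 10 min, then plate read.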
L3MBTL1 inh: inhibitors of human L3MBTL1; Q9Y468; AlphaScreen L3MBTL1–H3K9me1 peptide binding; Potency, µM (series often up to 57.1 µM), usual class: inhibitors; 230,000 tested, 0.66% active; AID 485360; note: nearly all actives have a fitted effect of over 60% in size
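Displacement of a biotinylated histone H3(1-15) peptide monomethylated at Lys9 (75 nM) from L3MBTL1 (50 nM) was measured by AlphaScreen after a 30 min room-temperature compound incubation; cefsulodin titration served as intraplate control.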
BAZ2B inh: blocks human BAZ2B; 360,000 tested, 4.4% active; AlphaScreen BAZ2B-H3K14Ac peptide displacement; Potency, µM (top dose mostly 114 µM), actives largely listed as inhibitors; Q9UIF8; note: nearly all actives have a fitted effect of over 60% in size
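BAZ2B 50 nM plus b-H3(5-23)K14Ac 50 nM, PBS pH 7.4/0.01% Tween-20, 30 min RT; compound added (max 110 uM), 30 min RT; streptavidin donor/Ni-chelate acceptor beads 10 ug/mL final, 20 min dark; AlphaScreen read.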
JMJD2A Tudor inh: inhibitors of human JMJD2A Tudor domain. AID 504339. AlphaScreen JMJD2A-Tudor / H3K4me3 peptide binding. Potency, µM (titrated, usually from 114 µM), usual class: inhibitors. O75164. 390,000 tested, 4.4% active; note: nearly all actives have a fitted effect of over 50% in size
Target sequence (O75164 whole entry, looked up, the tested form may be a part): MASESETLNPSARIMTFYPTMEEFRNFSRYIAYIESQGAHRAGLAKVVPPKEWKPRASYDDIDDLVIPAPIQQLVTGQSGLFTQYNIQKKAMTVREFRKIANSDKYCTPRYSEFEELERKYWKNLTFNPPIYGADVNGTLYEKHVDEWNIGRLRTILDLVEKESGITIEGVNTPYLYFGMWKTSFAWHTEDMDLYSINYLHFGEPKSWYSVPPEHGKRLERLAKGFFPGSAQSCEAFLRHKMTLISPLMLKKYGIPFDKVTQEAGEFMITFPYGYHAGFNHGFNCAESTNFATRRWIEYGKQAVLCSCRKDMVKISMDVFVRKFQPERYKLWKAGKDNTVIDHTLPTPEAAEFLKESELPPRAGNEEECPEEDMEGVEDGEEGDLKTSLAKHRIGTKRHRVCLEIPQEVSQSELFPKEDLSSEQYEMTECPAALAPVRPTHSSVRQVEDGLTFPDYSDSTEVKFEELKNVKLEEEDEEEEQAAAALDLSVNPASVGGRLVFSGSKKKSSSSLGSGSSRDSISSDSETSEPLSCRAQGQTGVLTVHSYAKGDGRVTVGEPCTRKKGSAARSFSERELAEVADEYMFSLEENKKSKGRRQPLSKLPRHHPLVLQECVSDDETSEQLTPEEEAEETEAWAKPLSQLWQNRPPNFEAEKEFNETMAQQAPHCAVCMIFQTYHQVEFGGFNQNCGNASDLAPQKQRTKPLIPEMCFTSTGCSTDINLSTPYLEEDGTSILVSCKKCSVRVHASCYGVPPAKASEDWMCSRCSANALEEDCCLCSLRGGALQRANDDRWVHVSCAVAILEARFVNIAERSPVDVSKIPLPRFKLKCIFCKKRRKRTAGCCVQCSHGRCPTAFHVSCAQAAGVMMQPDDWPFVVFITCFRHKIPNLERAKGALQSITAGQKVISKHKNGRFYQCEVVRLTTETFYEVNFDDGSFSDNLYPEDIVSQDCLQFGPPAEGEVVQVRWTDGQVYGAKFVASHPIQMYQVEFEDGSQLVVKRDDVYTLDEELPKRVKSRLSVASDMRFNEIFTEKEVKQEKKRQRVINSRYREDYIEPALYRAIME
HP1b chromo inh: HP1-beta chromodomain-methylated histone interaction inhibition. AlphaScreen HP1-beta / biotin-H3K9me3 peptide binding. 390,000 tested, 0.56% active. P83916. AID 540317. Potency, µM (top dose mostly 114 µM), hits mostly inhibitors; note: nearly all actives have a fitted effect of over 70% in size
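HP1-beta protein (50 nM final) preincubated 30 min at room temperature with biotinylated H3(1-18)K9me3 peptide (50 nM) in PBS pH 7.4, 0.01% Tween-20, then compound added for 30 min. AlphaScreen streptavidin donor/nickel chelate acceptor beads (10 ug/mL final), 30 min dark, luminescence read.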
Large screens that a line does not name were inactive. Calls come from the whole dose curve; as a rule, active = well fitted inhibition curve with a large enough effect; inconclusive = small, poorly fitted or top-dose-only effect; inactive = no such curve, though single readings can be large or run the other way.

Cn1ccnc1SCC(=O)c1ccc(Cl)cc1	G9a inh 50.1µM (no result: L3MBTL1 inh)
CCOc1ccccc1CNC(=O)c1cnc2sc(N(CC)CC)nn2c1=O	none (no result: L3MBTL1 inh)
CCOc1ccc(-c2cc(C(=O)Nc3ccc(NC(C)=O)cc3)no2)cc1	none (no result: L3MBTL1 inh)
CCCCN(C)CCNC(=O)c1ccc(Cn2c(=O)[nH]c3cc(OC)c(OC)cc3c2=O)cc1	none (no result: L3MBTL1 inh)
O=C(O)CCCN1C(=O)/C(=C/c2cn(-c3ccccc3)nc2-c2cccs2)SC1=S	G9a inh inconclusive, BAZ2B inh 45µM, JMJD2A Tudor inh 14µM, HP1b chromo inh inconclusive (no result: L3MBTL1 inh)
Cc1[nH]c(-c2ccc(F)cc2)cc1C(=O)N1CCN(c2ccccc2)CC1	G9a inh 50µM, BAZ2B inh inconclusive, JMJD2A Tudor inh 56µM (no result: L3MBTL1 inh)
O=c1[nH]c(-c2ccccn2)nc(C(F)(F)F)c1Br	L3MBTL1 inh inconclusive, BAZ2B inh 28µM, JMJD2A Tudor inh 18µM
NC(=O)CCn1ccc2ccccc21	none (no result: L3MBTL1 inh, BAZ2B inh)
O=[N+]([O-])c1cc2c(cc1C=Nc1ccccc1)OCO2	G9a inh inconclusive, BAZ2B inh inconclusive, JMJD2A Tudor inh inconclusive
N#CCCn1c(=O)c(CCc2ccccc2)nc2cnc(N3CCOCC3)nc21	none (no result: L3MBTL1 inh, BAZ2B inh, JMJD2A Tudor inh, HP1b chromo inh)
O=C(C[n+]1cc(-c2ccccc2)n2c1CCCCC2)c1ccc(Br)cc1	G9a inh 50µM
CCOC(=O)C1CCN(Cc2coc3c(Cl)cc(Cl)cc3c2=O)CC1	G9a inh 11.2µM, BAZ2B inh inconclusive, JMJD2A Tudor inh 20µM
COc1ccc(CNC(=O)COC(=O)[C@H](Cc2c[nH]c3ccccc23)NC(=O)c2cccs2)cc1	BAZ2B inh inconclusive, JMJD2A Tudor inh inconclusive
FC(F)(F)c1ccccc1-n1c(CN2CCCCC2)n[nH]c1=S	G9a inh 20µM, JMJD2A Tudor inh 22µM (no result: L3MBTL1 inh)
CC(C)c1nc(CNC(=O)C2CCC(=O)N(CCc3ccc(Cl)cc3)C2)no1 (centres undefined)	none (no result: G9a inh, L3MBTL1 inh)
CCOc1ccc(Cc2nnc(SCC(=O)c3ccc(OC)cc3)o2)cc1	G9a inh inconclusive
CC1CCCC2(C1)NC(=S)N(c1ccccc1)N2 (centres undefined)	G9a inh inconclusive, JMJD2A Tudor inh 79µM
COC(=O)CCCC1=CC2=C(c3ccccc3)C(=O)C(C)(OC(=O)C3CCCC3)C(=O)C2=CN1Cc1ccc(OC)cc1 (centres undefined)	G9a inh inconclusive, BAZ2B inh inconclusive, JMJD2A Tudor inh 50µM, HP1b chromo inh inconclusive (no result: L3MBTL1 inh)
CCOc1ccc(OCCCC(=O)Nc2cc(Cl)ccc2-n2cncn2)cc1	none
COC(=O)CS(=O)(=O)c1nnc([C@H](Cc2ccccc2)NC(=O)OC(C)(C)C)o1	G9a inh inconclusive, JMJD2A Tudor inh 79µM
COc1cccc(CNC(=O)CN2C(=O)CCn3nc(-c4cn(C)c5ccccc45)cc32)c1OC	none (no result: L3MBTL1 inh)
FC(F)(F)c1ccc(/C=N/n2c(C3CCCCC3)n[nH]c2=S)cc1	G9a inh 50.1µM, JMJD2A Tudor inh inconclusive (no result: L3MBTL1 inh)
COc1ccc(OC)c(NC(=O)CCn2c(=S)[nH]c3ccccc3c2=O)c1	none (no result: L3MBTL1 inh)
COc1ccc([C@H]2C=C(C(=O)O)O[C@@H](OCCCCO)C2)cc1	BAZ2B inh inconclusive, JMJD2A Tudor inh 56.2µM (no result: L3MBTL1 inh)
COC(=O)[C@H](CO)NS(=O)(=O)c1ccc(C)cc1	none (no result: G9a inh, BAZ2B inh)
Cc1ccccc1-c1nc2c3c(-c4ccccc4)c(-c4ccccc4)oc3ncn2n1	none (no result: L3MBTL1 inh)
Cc1cc(/C=C2/SC(=S)N(c3cccc(Cl)c3)C2=O)c(C)n1-c1cccnc1	JMJD2A Tudor inh inconclusive (no result: G9a inh, L3MBTL1 inh, BAZ2B inh)
CC(=O)NC(c1ccccc1)c1c(O)ccc2ccccc12 (centres undefined)	G9a inh 17.8µM, BAZ2B inh 31.6µM
c1ccc2c(c1)ncn2CCn1cnc2ccccc21	none
COc1ccccc1Nc1cc(C)nc(Nc2ccccc2OC)n1	G9a inh 2.24µM, BAZ2B inh inconclusive
CN(C)c1ccc(NC(=O)CN2C(=O)CC(c3ccccc3)=Nc3ccccc32)cc1	G9a inh 2µM
COc1ccc(-c2[nH]ncc2CN2CCN(c3ccc(F)cc3)CC2)cc1	G9a inh 50µM, L3MBTL1 inh inconclusive, BAZ2B inh inconclusive
Cc1ccccc1NC(=O)Cn1c(=O)n(Cc2ccco2)c(=O)c2cccnc21	none (no result: L3MBTL1 inh)
CCCCn1c(N)c(N(CCOC)C(=O)c2ccc(-n3c(C)ccc3C)cc2)c(=O)[nH]c1=O	G9a inh 45µM
CSc1cc(C)c(OCC(=O)Nc2ccc(NC(C)=O)cc2)c(C)c1	none

Screening data: PubChem, National Center for Advancing Translational Sciences (NCATS)
